Test system: not listed separately
Test: probe aInhba binding on compound microarray – biochemical, small-molecule microarray, 635/667 nm fluorescence, primary screen (AID 1148);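 also: score merges 667nm spot fluorescence with signal-to-noise for antibody binding to printed compounds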
Details: higher = more signal

Compound	composite z-score
CCCC=C(CCC)[C@@H](NC(=O)c1cccs1)c1ccc(C(F)(F)F)cc1	0.473
CN(C)C(=O)[C@]1(Cc2ccccc2N=[N+]=[N-])N=C(c2ccc(OCCCO)cc2)O[C@@H]1c1ccccc1N=[N+]=[N-]	-0.0162
COC(=O)[C@@]1(Cc2ccc(OC)cc2)[C@H]2c3cc(C(=O)N(C)C)n(Cc4ccccn4)c3C[C@H]2CN1C(=O)c1ccccc1	0.322
COC(=O)[C@@]1(Cc2ccc(F)cc2)[C@H]2c3cc(C(=O)N4CCCC4)n(CCCNc4ncc(C(F)(F)F)cc4Cl)c3C[C@H]2CN1C(=O)c1ccccc1	0.656
O=C(CS)NCCCCCCNC(=O)[C@@H]1C[C@@H]2C(=O)NCC(=O)N2[C@@H]1c1cccc(OCCO)c1	-0.613
CCOC(=O)C[C@H]1[C@H](OC(=O)c2ccccc2-c2ccccc2)[C@@H](NC(=O)CC(C)C)c2cc(OCCCO)ccc2N1C(=O)Cc1ccc(OC)cc1	-0.179
COc1ccc([C@H]2OC[C@@H]3C[C@@H](Cc4ccccc4)C(=O)N32)cc1	-0.0403
COc1ccc(CCNC(=O)[C@@]2(C)c3ccccc3C(=O)N(C(C)C)[C@H]2c2ccc(CO)cc2)cc1	-0.102
C=CCOC(=O)[C@@H]1[C@H]2C(=O)O[C@H](c3ccccc3)[C@H](c3ccccc3)N2[C@H](c2ccc(OCCOC(=O)[C@@H]3C[C@@H]4C(=O)NCC(=O)N4[C@@H]3c3ccc(O)cc3)cc2)[C@@]12C(=O)Nc1ccc(I)cc12	0.029
O=C1C[C@@](C(=O)NCCN2CCOCC2)(c2ccc([N+](=O)[O-])cc2)[C@@H](c2ccc(CO)cc2)N1CC12CC3CC(CC(C3)C1)C2	0.0154
COCCOC(=O)N1C(=O)[C@@]2(c3cc(C#CCC(C(=O)OC)C(=O)OC)ccc31)[C@H](C(=O)Nc1nc3ccccc3s1)[C@H]1C(=O)O[C@H](c3ccccc3)[C@H](c3ccccc3)N1[C@@H]2c1ccccc1OCCO	0.0711
COC(=O)[C@@]1(Cc2ccccc2)[C@H]2c3cc(C(=O)N(C)C)n(Cc4ccsc4Br)c3C[C@H]2CN1C(=O)c1ccccc1	0.0737
CC1CC/C=C\[C@H]2OC34C=CCN(C(C)(C)C)C(=O)[C@H]3N(CCO)C(=O)[C@@H]4C2C(=O)O1 (stereo partly drawn)	-0.171
C=C(CCCC)/C(=C/C[C@@H](OC(C)=O)c1ccc(OCCO)cc1)c1cnc2ccccc2c1	-0.0405
CC(C)C(O)C1C=CC2C(=O)N(c3ccccc3)C(=O)C2N1Nc1ccc([N+](=O)[O-])cc1 (stereo not drawn)	0.726
C=C(COC)/C(=C/C[C@H](OC(C)=O)c1ccc(CO)o1)c1cc(C(=O)OC)ccc1OC	-0.154
COC(=O)[C@@]1(Cc2ccc(OC)cc2)[C@H]2c3cc(C(=O)N(C)C)n(C)c3C[C@H]2CN1C(=O)c1ccccc1	0.706
CCOC(=O)[C@H]1C/C=C/C[C@H](C(=O)OCC)C(=O)O[C@H]2[C@@H](OC)O[C@H](CO)[C@@H](OC(=O)c3c(OC)cccc3OC)[C@@H]2OC1=O	-0.0501
CC(C)NC(=O)[C@@]1(c2ccc([N+](=O)[O-])cc2)CC(=O)N(C2CCCCC2)[C@@H]1c1ccc(CO)cc1I	0.0497
CN1C(=O)C2C=CC(C(O)c3ccc([N+](=O)[O-])cc3)N(N3CCCCC3)C2C1=O (stereo not drawn)	0.464
COCCOC(=O)N1C(=O)[C@@]2(c3cc(C#CCNC(N)=O)ccc31)[C@H](C(=O)N1CCN(c3ncccn3)CC1)[C@H]1C(=O)O[C@H](c3ccccc3)[C@H](c3ccccc3)N1[C@@H]2c1ccc(OCCO)cc1	0.0154
O=C1NC(=O)C2C1C=CC(C(O)c1cc(C(F)(F)F)cc(C(F)(F)F)c1)N2Nc1ccccn1 (stereo not drawn)	-0.0059
COCCOC(=O)N1C(=O)[C@@]2(c3ccccc31)[C@H](C(=O)N1CCc3cc(OC)c(OC)cc3C1)[C@H]1C(=O)O[C@H](c3ccccc3)[C@H](c3ccccc3)N1[C@@H]2c1ccc(OCCO)cc1	0.0569
COC(=O)C(CC#Cc1ccc2c(c1)[C@]1(C(=O)N2)[C@H](C(=O)Nc2nc3ccccc3s2)[C@H]2C(=O)O[C@H](c3ccccc3)[C@H](c3ccccc3)N2[C@@H]1c1ccccc1OCCO)C(=O)OC	0.12
CN1C(=O)C2C=CC(C(O)c3ccccc3)N(N(c3ccccc3)c3ccccc3)C2C1=O (stereo not drawn)	0.0051
COC(=O)[C@@]1(CCS(=O)(=O)c2ccccc2)N=C(c2ccc(OCCCO)cc2)O[C@H]1c1ccccc1CN=[N+]=[N-]	0.0808
COC(=O)[C@H](Cc1ccccc1)N1CC2=C[C@@H](C3CC3)n3c(=O)n(C)c(=O)n3[C@H]2[C@@H]1[C@@H](O)Cc1ccccc1	-0.0589

Molecular target: Torsin-1A (Homo sapiens) (UniProt O14656)
Test: TOR1A wild-type binding on microarray – cell lysate, small-molecule microarray, lysate, 635/667 nm, primary screen (AID 1149)
Details: COS7 hTOR1A-WT lysate, 635 nm fluorescence, higher = more signal

Chain of Torsin-1A (Homo sapiens) (O14656 whole entry, looked up): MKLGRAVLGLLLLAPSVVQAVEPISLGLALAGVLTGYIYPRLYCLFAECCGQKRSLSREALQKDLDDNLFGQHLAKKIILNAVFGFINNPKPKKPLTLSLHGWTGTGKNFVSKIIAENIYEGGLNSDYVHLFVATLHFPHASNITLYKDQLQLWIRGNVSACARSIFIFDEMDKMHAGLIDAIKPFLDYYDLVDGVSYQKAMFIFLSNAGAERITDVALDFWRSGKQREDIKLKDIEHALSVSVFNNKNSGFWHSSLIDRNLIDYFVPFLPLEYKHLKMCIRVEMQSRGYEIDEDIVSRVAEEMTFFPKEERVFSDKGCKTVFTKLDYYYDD

Compound	composite z-score
CC[C@@H]1C=C(C(=O)O)[C@H](c2ccc(Br)cc2)N1S(=O)(=O)c1ccc(C)cc1	0.297
O=C1c2ccccc2[C@](Cc2ccccc2I)(C(=O)NCCN2CCOCC2)[C@H](c2ccc(CO)cc2)N1Cc1ccccc1Cl	0.442
COC(=O)[C@@]1(Cc2ccc(OC)cc2)[C@H]2c3cc(C(=O)N4CCCC4)n(CCN4CNCC4=O)c3C[C@H]2CN1C(=O)c1ccccc1	0.294
COC(=O)[C@@]1(Cc2ccc(OC)cc2)[C@@H]2C(=CC(=O)[C@H]2CC(=O)C(=O)N2CCCC2)CN1C(=O)c1ccccc1	-0.234
C=CCNC(=O)[C@@H]1[C@H]2C(=O)O[C@H](c3ccccc3)[C@H](c3ccccc3)N2[C@H](c2ccc(O)cc2)[C@@]12C(=O)N(C(=O)OCCOC)c1ccc(C#CCNC(N)=O)cc12	0.699
Cc1ccc(S[C@]2(C(=O)NCCCN(C)C)CC(=O)N(Cc3cc(C(F)(F)F)cc(C(F)(F)F)c3)[C@@H]2c2ccc(CO)cc2)cc1	-0.0089
COc1ccc([Si](C)(C)[C@H]2[C@H](CCO)O[C@@]3(C(=O)N(Cc4ccc(N(C=O)c5ccccc5)cc4)c4ccccc43)[C@@H]2C)cc1	-0.498
[N-]=[N+]=Nc1ccccc1[C@H]1OC(c2ccc(OCCCO)cc2)=N[C@@]1(CCS(=O)(=O)c1ccccc1)C(N)=O	0.875
NC(=O)NCC#Cc1ccc2c(c1)[C@]1(C(=O)N2)[C@H](c2ccccc2OCCO)N2[C@H](c3ccccc3)[C@H](c3ccccc3)OC(=O)[C@H]2[C@@H]1C(=O)Nc1nc2ccccc2s1	-0.671
CCCC=C(CCC)[C@@H](NC(=O)c1cccs1)c1ccc(C(F)(F)F)cc1	0.598
CN(C)C(=O)[C@]1(Cc2ccccc2N=[N+]=[N-])N=C(c2ccc(OCCCO)cc2)O[C@@H]1c1ccccc1N=[N+]=[N-]	1.49
COC(=O)[C@@]1(Cc2ccc(OC)cc2)[C@H]2c3cc(C(=O)N(C)C)n(Cc4ccccn4)c3C[C@H]2CN1C(=O)c1ccccc1	0.192
COC(=O)[C@@]1(Cc2ccc(F)cc2)[C@H]2c3cc(C(=O)N4CCCC4)n(CCCNc4ncc(C(F)(F)F)cc4Cl)c3C[C@H]2CN1C(=O)c1ccccc1	-0.107
O=C(CS)NCCCCCCNC(=O)[C@@H]1C[C@@H]2C(=O)NCC(=O)N2[C@@H]1c1cccc(OCCO)c1	1.29
CCOC(=O)C[C@H]1[C@H](OC(=O)c2ccccc2-c2ccccc2)[C@@H](NC(=O)CC(C)C)c2cc(OCCCO)ccc2N1C(=O)Cc1ccc(OC)cc1	0.0776
COc1ccc([C@H]2OC[C@@H]3C[C@@H](Cc4ccccc4)C(=O)N32)cc1	0.656

Compound	composite z-score
COc1ccc(CCNC(=O)[C@@]2(C)c3ccccc3C(=O)N(C(C)C)[C@H]2c2ccc(CO)cc2)cc1	0.0534
C=CCOC(=O)[C@@H]1[C@H]2C(=O)O[C@H](c3ccccc3)[C@H](c3ccccc3)N2[C@H](c2ccc(OCCOC(=O)[C@@H]3C[C@@H]4C(=O)NCC(=O)N4[C@@H]3c3ccc(O)cc3)cc2)[C@@]12C(=O)Nc1ccc(I)cc12	0.877
O=C1C[C@@](C(=O)NCCN2CCOCC2)(c2ccc([N+](=O)[O-])cc2)[C@@H](c2ccc(CO)cc2)N1CC12CC3CC(CC(C3)C1)C2	0.179
COCCOC(=O)N1C(=O)[C@@]2(c3cc(C#CCC(C(=O)OC)C(=O)OC)ccc31)[C@H](C(=O)Nc1nc3ccccc3s1)[C@H]1C(=O)O[C@H](c3ccccc3)[C@H](c3ccccc3)N1[C@@H]2c1ccccc1OCCO	0.776
COC(=O)[C@@]1(Cc2ccccc2)[C@H]2c3cc(C(=O)N(C)C)n(Cc4ccsc4Br)c3C[C@H]2CN1C(=O)c1ccccc1	0.856
CC1CC/C=C\[C@H]2OC34C=CCN(C(C)(C)C)C(=O)[C@H]3N(CCO)C(=O)[C@@H]4C2C(=O)O1 (stereo partly drawn)	-2.34
C=C(CCCC)/C(=C/C[C@@H](OC(C)=O)c1ccc(OCCO)cc1)c1cnc2ccccc2c1	-0.197
CC(C)C(O)C1C=CC2C(=O)N(c3ccccc3)C(=O)C2N1Nc1ccc([N+](=O)[O-])cc1 (stereo not drawn)	0.0373
C=C(COC)/C(=C/C[C@H](OC(C)=O)c1ccc(CO)o1)c1cc(C(=O)OC)ccc1OC	-0.156
COC(=O)[C@@]1(Cc2ccc(OC)cc2)[C@H]2c3cc(C(=O)N(C)C)n(C)c3C[C@H]2CN1C(=O)c1ccccc1	-0.0231
CCOC(=O)[C@H]1C/C=C/C[C@H](C(=O)OCC)C(=O)O[C@H]2[C@@H](OC)O[C@H](CO)[C@@H](OC(=O)c3c(OC)cccc3OC)[C@@H]2OC1=O	0.292
CC(C)NC(=O)[C@@]1(c2ccc([N+](=O)[O-])cc2)CC(=O)N(C2CCCCC2)[C@@H]1c1ccc(CO)cc1I	0.0498
CN1C(=O)C2C=CC(C(O)c3ccc([N+](=O)[O-])cc3)N(N3CCCCC3)C2C1=O (stereo not drawn)	0.319
COCCOC(=O)N1C(=O)[C@@]2(c3cc(C#CCNC(N)=O)ccc31)[C@H](C(=O)N1CCN(c3ncccn3)CC1)[C@H]1C(=O)O[C@H](c3ccccc3)[C@H](c3ccccc3)N1[C@@H]2c1ccc(OCCO)cc1	1.44
O=C1NC(=O)C2C1C=CC(C(O)c1cc(C(F)(F)F)cc(C(F)(F)F)c1)N2Nc1ccccn1 (stereo not drawn)	-0.138

From PubChem BioAssay
